According to PubChem BioAssay AID1159580 (chemical genetic matrix, 2015):
About 2,000 (36%) of roughly 5,500 compounds were called active. Inconclusive results (about 18%) are left out. Rule as the data show it: active = normalized growth mostly below about 0.91 (no sharp cut-off); inconclusive = no clear call, values can overlap the other calls; inactive = mostly above about 0.92. The list shows a part of the results.

Assay: chemical genetic growth profiling, strain panel (AID 1159580);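 also: tested at 20 µM; growth read once vehicle control cultures reached saturation at 30 °C; 1 = growth at the plate median or of vehicle wells; lower values mean less growth of the strain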
Settings: growth OD

Measured: normalized growth

CC(C)CC(N(C)C)C1(c2ccc(Cl)cc2)CCC1 (configuration not stated)
inactive: S. cerevisiae deletion strains, locus YJR075W, strain HOC1, hits give low values 0.995 | S. cerevisiae deletion strains, locus YKL009W, strain mrt4, hits give low values 1.03 | S. cerevisiae deletion strains, locus YKL068W, hits give low values 1.01 | S. cerevisiae deletion strains, locus YKL085W, strain MDH1 (second series), hits give low values 1.01 | S. cerevisiae deletion strains, locus YKL085W, strain MDH1, hits give low values 1.01 | S. cerevisiae deletion strains, locus YKL160W, strain elf1, hits give low values 1.02 | S. cerevisiae deletion strains, locus YKL190W, strain CNB1, hits give low values 0.997 | S. cerevisiae deletion strains, locus YKR001C, strain vps1, hits give low values 1.02 | S. cerevisiae deletion strains, locus YKR026C, strain gcn3, hits give low values 1.01 | S. cerevisiae deletion strains, locus YKR091W, strain srl3, hits give low values 1.01 | S. cerevisiae deletion strains, locus YLL001W, strain dnm1, hits give low values 1.01 | S. cerevisiae deletion strains, locus YLL026W, hits give low values 1.01 | S. cerevisiae deletion strains, locus YLL041C, strain sdh2, hits give low values 1 | S. cerevisiae deletion strains, locus YLR027C, strain aat2, hits give low values 1.02 | S. cerevisiae deletion strains, locus YLR039C, strain RIC1, hits give low values 1.13 | S. cerevisiae deletion strains, locus YLR058C, strain SHM2, hits give low values 1.01 | S. cerevisiae deletion strains, locus YLR102C, strain apc9, hits give low values 1.01 | S. cerevisiae deletion strains, locus YLR113W, strain HOG1, hits give low values 0.995 | S. cerevisiae deletion strains, locus YLR221C, strain rsa3, hits give low values 0.994 | S. cerevisiae deletion strains, locus YLR258W, strain gsy2, hits give low values 1 | S. cerevisiae deletion strains, locus YLR262C, strain YPT6 (second series), hits give low values 1.05 | S. cerevisiae deletion strains, locus YLR262C, strain YPT6, hits give low values 1.11 | S. cerevisiae deletion strains, locus YLR268W, strain sec22, hits give low values 1.02 | S. cerevisiae deletion strains, locus YLR320W, strain mms22, hits give low values 0.989 | S. cerevisiae deletion strains, locus YLR330W, strain CHS5, hits give low values 1 | S. cerevisiae deletion strains, locus YLR342W, strain FKS1 (second series), hits give low values 1.01 | S. cerevisiae deletion strains, locus YLR342W, strain FKS1, hits give low values 1.01 | S. cerevisiae deletion strains, locus YLR357W, strain rsc2, hits give low values 1.01 | S. cerevisiae deletion strains, locus YLR370C, strain arc18, hits give low values 1.01 | S. cerevisiae deletion strains, locus YLR371W, strain rom2, hits give low values 1.01 | S. cerevisiae deletion strains, locus YLR384C, strain iki3, hits give low values 1.02 | S. cerevisiae deletion strains, locus YLR418C, strain cdc73, hits give low values 1.05 | S. cerevisiae deletion strains, locus YML016C, strain PPZ1, hits give low values 1.02 | S. cerevisiae deletion strains, locus YML032C, strain rad52, hits give low values 1.02 | S. cerevisiae deletion strains, locus YML120C, strain ndi1, hits give low values 1.01 | S. cerevisiae deletion strains, locus YML124C, strain tub3, hits give low values 1.01 | S. cerevisiae deletion strains, locus YMR058W, strain fet3, hits give low values 1.01 | S. cerevisiae deletion strains, locus YMR078C, strain ctf18, hits give low values 1.02 | S. cerevisiae deletion strains, locus YMR125W, strain sto1, hits give low values 0.979 | S. cerevisiae deletion strains, locus YMR129W, hits give low values 1.01 | S. cerevisiae deletion strains, locus YMR205C, strain PFK2, hits give low values 1.01 | S. cerevisiae deletion strains, locus YMR223W, strain ubp8, hits give low values 1.01 | S. cerevisiae deletion strains, locus YMR231W, strain pep5, hits give low values 0.989 | S. cerevisiae deletion strains, locus YMR263W, strain SAP30, hits give low values 0.999 | S. cerevisiae deletion strains, locus YMR307W, strain GAS1, hits give low values 1.01 | S. cerevisiae deletion strains, locus YNL067W, strain RPL9B, hits give low values 0.992 | S. cerevisiae deletion strains, locus YNL071W, strain lat1, hits give low values 1.01 | S. cerevisiae deletion strains, locus YNL128W, strain TEP1, hits give low values 0.987 | S. cerevisiae deletion strains, locus YNL153C, strain GIM3, hits give low values 1.01 | S. cerevisiae deletion strains, locus YNL183C, strain NPR1, hits give low values 0.972 | S. cerevisiae deletion strains, locus YNL209W, strain ssb2, hits give low values 0.996 | S. cerevisiae deletion strains, locus YNL233W, strain BNI4, hits give low values 1.01 | S. cerevisiae deletion strains, locus YNL248C, strain rpa49, hits give low values 0.997 | S. cerevisiae deletion strains, locus YNL250W, strain rad50, hits give low values 1 | S. cerevisiae deletion strains, locus YNL271C, strain bni1, hits give low values 1.02 | S. cerevisiae deletion strains, locus YNL298W, strain CLA4, hits give low values 1.02 | S. cerevisiae deletion strains, locus YNL307C, strain MCK1, hits give low values 1.03 | S. cerevisiae deletion strains, locus YNL322C, strain KRE1 (second series), hits give low values 1 | S. cerevisiae deletion strains, locus YNL322C, strain KRE1, hits give low values 1 | S. cerevisiae deletion strains, locus YNR049C, strain mso1, hits give low values 0.996 | S. cerevisiae deletion strains, locus YNR052C, strain pop2, hits give low values 1.01 | S. cerevisiae deletion strains, locus YOL006C, strain TOP1, hits give low values 1.03 | S. cerevisiae deletion strains, locus YOL012C, strain htz1 0.875 | S. cerevisiae deletion strains, locus YOL147C, strain pex11, hits give low values 1 | S. cerevisiae deletion strains, locus YOR001W, strain rrp6, hits give low values 1.02 | S. cerevisiae deletion strains, locus YOR061W, strain CKA2, hits give low values 1.01 | S. cerevisiae deletion strains, locus YOR069W, strain VPS5, hits give low values 0.992 | S. cerevisiae deletion strains, locus YOR070C, strain gyp1, hits give low values 0.997 | S. cerevisiae deletion strains, locus YOR080W, strain dia2, hits give low values 1.01 | S. cerevisiae deletion strains, locus YOR083W, strain WHI5, hits give low values 1 | S. cerevisiae deletion strains, locus YOR106W, strain vam3, hits give low values 1.03 | S. cerevisiae deletion strains, locus YOR136W, strain idh2, hits give low values 1.02 | S. cerevisiae deletion strains, locus YOR144C, strain elg1, hits give low values 1.02 | S. cerevisiae deletion strains, locus YOR184W, strain ser1, hits give low values 1.03 | S. cerevisiae deletion strains, locus YOR231W, strain MKK1, hits give low values 1.03 | S. cerevisiae deletion strains, locus YOR265W, strain rbl2, hits give low values 1.02 | S. cerevisiae deletion strains, locus YOR270C, strain vph1, hits give low values 0.991 | S. cerevisiae deletion strains, locus YOR290C, strain snf2, hits give low values 0.99 | S. cerevisiae deletion strains, locus YOR316C, strain cot1, hits give low values 1.01 | S. cerevisiae deletion strains, locus YPL051W, strain arl3, hits give low values 0.997 | S. cerevisiae deletion strains, locus YPL055C, strain LGE1, hits give low values 0.999 | S. cerevisiae deletion strains, locus YPL078C, strain atp4, hits give low values 1.02 | S. cerevisiae deletion strains, locus YPL106C, strain sse1, hits give low values 0.988 | S. cerevisiae deletion strains, locus YPL240C, strain hsp82, hits give low values 1.02 | S. cerevisiae deletion strains, locus YPL241C, strain CIN2, hits give low values 0.995 | S. cerevisiae deletion strains, locus YPL256C, strain CLN2, hits give low values 1.01 | S. cerevisiae deletion strains, locus YPR119W, strain clb2, hits give low values 1.01 | S. cerevisiae deletion strains, locus YPR141C, strain kar3, hits give low values 1.01 | S. cerevisiae deletion strains, locus YPR163C, strain tif3, hits give low values 1.02 | S. cerevisiae deletion strains, locus YPR167C, strain met16, hits give low values 1.02 | S. cerevisiae deletion strains, strain wtn01, hits give low values 1.03 | S. cerevisiae strains, strain wild type, hits give low values 0.98
